In the supplement of paper PMC10849652:
The full data set covers some 7,900 targets. This sample favours those with a hit. About 0.6% of all pairs of compound and target were hits.

Columns and labels:
Experiment in all cases: log2 fold change, soluble protein after heating vs DMSO (PISA); higher = thermal stabilisation; K562 cells, 10 uM, 30 min; active = over 0.2 and 3.5 SD of the protein, either way, in both replicates (recomputed)
[1] = compound: NC(=O)Nc1cc(-c2cccc(F)c2)sc1C(=O)N[C@H]1CCCNC1
Method in brief: (§1)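 Aliquots of K562 cells (2×10^6 cells/mL) treated with 10 μM compound for 30 min were heated for 3 min over 48°C-58°C. After pooling and extraction in PBS with 0.5% NP-40 at 4°C, soluble protein from a 21,000xg, 90 min spin was quantified by TMTpro 16plex LC-MS/MS with channel sums equalised. Thermal stability is expressed against control samples, from duplicates, as a log2 fold change.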

[2] = compound: NC(=O)c1cnc(N[C@@H]2CCCC[C@@H]2N)nc1Nc1cccc(-n2nccn2)c1
Method in brief: as §1

[3] = compound: NC1(c2ccc(-c3nc4ccn5c(=O)[nH]nc5c4cc3-c3ccccc3)cc2)CCC1
Method in brief: as §1

[4] = compound: NCC(=O)Nc1ccc(-n2nc(C(F)(F)F)cc2-c2ccc3c(ccc4ccccc43)c2)cc1
Method in brief: as §1

entinostat = compound: Nc1ccccc1NC(=O)c1ccc(CNC(=O)OCc2cccnc2)cc1 [entinostat]
Method in brief: as §1

citarinostat = compound: O=C(CCCCCCNC(=O)c1cnc(N(c2ccccc2)c2ccccc2Cl)nc1)NO [citarinostat]
Method in brief: as §1

silmitasertib = compound: O=C(O)c1ccc2c(c1)nc(Nc1cccc(Cl)c1)c1ccncc12 [silmitasertib]
Method in brief: as §1

[5] = compound: O=C1NC(=O)C(c2cnc3ccccn23)=C1c1cn2c3c(cc(F)cc13)CN(C(=O)N1CCCCC1)CC2
Method in brief: as §1

[6] = compound: c1cc(OCCN2CCCCC2)cc(-c2n[nH]c3ccc(-c4nnc[nH]4)cc23)c1
Method in brief: as §1

entospletinib = compound: c1cn2cc(-c3ccc4cn[nH]c4c3)nc(Nc3ccc(N4CCOCC4)cc3)c2n1 [entospletinib]
Method in brief: as §1

vorinostat = compound: O=C(CCCCCCC(=O)Nc1ccccc1)NO [vorinostat]
Method in brief: as §1

Measured: log2 fold change

SERINC1 (UniProt Q9NRX5)
Chain of UniProt Q9NRX5 (Q9NRX5 whole entry, looked up): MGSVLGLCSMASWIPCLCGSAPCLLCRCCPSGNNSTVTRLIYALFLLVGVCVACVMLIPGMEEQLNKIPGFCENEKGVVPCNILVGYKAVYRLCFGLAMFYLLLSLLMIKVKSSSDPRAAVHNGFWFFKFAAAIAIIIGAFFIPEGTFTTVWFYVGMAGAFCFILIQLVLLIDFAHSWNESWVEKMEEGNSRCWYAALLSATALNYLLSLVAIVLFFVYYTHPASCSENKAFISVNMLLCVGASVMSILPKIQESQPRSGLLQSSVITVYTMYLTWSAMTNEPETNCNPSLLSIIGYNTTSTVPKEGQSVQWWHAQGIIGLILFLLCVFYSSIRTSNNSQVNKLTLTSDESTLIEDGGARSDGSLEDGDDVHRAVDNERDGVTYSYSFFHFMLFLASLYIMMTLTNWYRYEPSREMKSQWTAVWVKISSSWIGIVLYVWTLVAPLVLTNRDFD
inactive: [1] -0.061 | [2] -0.241 | [3] 0.004 | [4] -0.174 | entinostat -0.009 | citarinostat 0.088 | silmitasertib 0.197 | [5] 0.032 | [6] 0.022 | entospletinib 0.022

SCAMP2 (UniProt H3BUB6)
inactive: [1] -0.31 | [2] -0.392 | [3] 0.021 | [4] -0.311 | entinostat -0.175 | citarinostat -0.364 | silmitasertib 0.129 | [5] -0.267 | [6] -0.118 | entospletinib 0.154

SDCBP isoform 2 (UniProt O00560)
Chain of UniProt O00560 (O00560 whole entry, looked up): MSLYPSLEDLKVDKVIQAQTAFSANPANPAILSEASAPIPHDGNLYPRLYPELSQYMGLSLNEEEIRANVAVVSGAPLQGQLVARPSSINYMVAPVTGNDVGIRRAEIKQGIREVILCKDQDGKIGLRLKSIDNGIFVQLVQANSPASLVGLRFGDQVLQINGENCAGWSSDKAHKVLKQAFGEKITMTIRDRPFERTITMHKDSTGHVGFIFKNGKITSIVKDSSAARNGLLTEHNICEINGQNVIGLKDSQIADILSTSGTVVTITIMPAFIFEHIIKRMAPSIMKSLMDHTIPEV
inactive: [1] -0.038 | [3] -0.286 | entinostat 0.004 | vorinostat -0.01 | citarinostat 0.024 | silmitasertib 0.124 | [5] -0.041 | [6] 0.097 | entospletinib -0.2

RNF41 (UniProt Q9H4P4)
inactive: [2] 0.082 | citarinostat 0.044 | [6] -0.018 | entospletinib 0.044

SCYL3 isoform 2 (UniProt Q8IZE3)
Chain of UniProt Q8IZE3 (Q8IZE3 whole entry, looked up): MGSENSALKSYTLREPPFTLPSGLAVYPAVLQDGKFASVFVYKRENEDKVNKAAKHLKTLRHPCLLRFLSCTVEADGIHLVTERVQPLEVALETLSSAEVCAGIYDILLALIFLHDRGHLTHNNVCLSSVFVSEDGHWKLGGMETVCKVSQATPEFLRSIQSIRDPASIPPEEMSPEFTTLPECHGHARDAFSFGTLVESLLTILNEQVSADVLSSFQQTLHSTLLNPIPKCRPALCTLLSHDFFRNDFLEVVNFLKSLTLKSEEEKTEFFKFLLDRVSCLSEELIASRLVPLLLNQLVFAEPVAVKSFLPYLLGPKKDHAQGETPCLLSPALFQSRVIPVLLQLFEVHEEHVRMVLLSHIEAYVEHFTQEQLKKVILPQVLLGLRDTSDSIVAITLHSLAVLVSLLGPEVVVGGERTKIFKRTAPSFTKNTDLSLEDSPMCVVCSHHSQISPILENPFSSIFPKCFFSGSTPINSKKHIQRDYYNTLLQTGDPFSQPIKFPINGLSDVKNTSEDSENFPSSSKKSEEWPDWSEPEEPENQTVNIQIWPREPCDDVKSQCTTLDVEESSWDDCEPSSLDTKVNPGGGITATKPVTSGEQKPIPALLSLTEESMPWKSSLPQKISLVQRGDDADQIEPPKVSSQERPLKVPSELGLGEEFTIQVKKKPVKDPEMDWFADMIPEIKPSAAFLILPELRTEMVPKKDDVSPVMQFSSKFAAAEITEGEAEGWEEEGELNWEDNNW
inactive: [2] 0.001 | [3] -0.185 | [4] -0.055 | vorinostat 0.031 | citarinostat -0.047 | silmitasertib 0.021 | [5] -0.053 | [6] 0.173 | entospletinib -0.09

RBM26 isoform 3 (UniProt Q5T8P6)
inactive: [1] -0.079 | [2] -0.046 | entinostat 0.103

SDC3 (UniProt O75056)
inactive: [1] 0.044 | [2] -0.016 | [4] 0.026 | entinostat 0.035 | vorinostat 0.211 | citarinostat 0.354 | [5] 0.09 | [6] 0.174
active: entospletinib -0.853

RPS3 (UniProt E9PJN9)
inactive: vorinostat 0.2 | citarinostat 0 | [6] -0.048 | entospletinib 0.2

SAMD4B (UniProt Q5PRF9)
inactive: [1] -0.459 | entinostat 0.133 | vorinostat -0.069 | [5] 0.067

ROMO1 (UniProt P60602)
Chain of UniProt P60602 (P60602 whole entry, looked up): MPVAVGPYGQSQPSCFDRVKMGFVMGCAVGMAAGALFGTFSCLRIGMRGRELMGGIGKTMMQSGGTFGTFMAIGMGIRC
inactive: [1] -0.105 | [2] 0.046 | [3] -0.051 | entinostat 0.011 | vorinostat -0.013 | citarinostat 0.072 | silmitasertib 0.032 | [5] 0.062 | [6] -0.042 | entospletinib 0.045

RAPGEF4 (UniProt Q8WZA2)
Chain of UniProt Q8WZA2 (Q8WZA2 whole entry, looked up): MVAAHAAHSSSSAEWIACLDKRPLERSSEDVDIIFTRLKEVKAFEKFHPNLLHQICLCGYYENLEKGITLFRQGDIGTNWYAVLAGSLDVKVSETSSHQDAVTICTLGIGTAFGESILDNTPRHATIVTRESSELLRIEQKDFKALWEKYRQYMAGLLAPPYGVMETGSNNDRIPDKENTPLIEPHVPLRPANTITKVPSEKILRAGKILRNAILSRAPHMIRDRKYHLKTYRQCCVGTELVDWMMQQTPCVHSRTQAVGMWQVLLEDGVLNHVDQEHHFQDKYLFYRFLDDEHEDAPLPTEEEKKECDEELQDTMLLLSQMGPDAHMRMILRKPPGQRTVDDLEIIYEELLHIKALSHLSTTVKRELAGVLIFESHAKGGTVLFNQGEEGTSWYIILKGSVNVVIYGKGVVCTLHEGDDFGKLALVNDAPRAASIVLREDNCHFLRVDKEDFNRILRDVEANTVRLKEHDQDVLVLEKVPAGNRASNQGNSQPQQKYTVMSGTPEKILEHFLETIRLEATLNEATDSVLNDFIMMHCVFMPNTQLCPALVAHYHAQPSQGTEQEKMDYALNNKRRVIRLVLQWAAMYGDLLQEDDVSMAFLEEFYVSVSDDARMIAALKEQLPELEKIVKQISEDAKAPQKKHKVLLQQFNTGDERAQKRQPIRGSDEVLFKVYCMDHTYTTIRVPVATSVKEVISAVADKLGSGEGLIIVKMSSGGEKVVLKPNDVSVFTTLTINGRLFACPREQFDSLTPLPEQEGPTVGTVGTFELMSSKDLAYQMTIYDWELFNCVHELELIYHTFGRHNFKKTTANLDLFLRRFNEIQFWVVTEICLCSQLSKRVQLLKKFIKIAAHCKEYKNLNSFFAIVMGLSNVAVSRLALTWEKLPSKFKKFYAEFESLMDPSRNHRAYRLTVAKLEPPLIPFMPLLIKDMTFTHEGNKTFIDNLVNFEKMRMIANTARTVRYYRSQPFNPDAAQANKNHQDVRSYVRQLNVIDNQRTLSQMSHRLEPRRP
inactive: [1] -0.095 | [2] -0.13 | [3] -0.054 | [4] -0.04 | entinostat -0.003 | citarinostat 0.161 | silmitasertib 0.125 | [5] -0.279 | [6] 0.127 | entospletinib -0.14

RMDN2 isoform 2 (UniProt Q96LZ7)
Chain of UniProt Q96LZ7 (Q96LZ7 whole entry, looked up): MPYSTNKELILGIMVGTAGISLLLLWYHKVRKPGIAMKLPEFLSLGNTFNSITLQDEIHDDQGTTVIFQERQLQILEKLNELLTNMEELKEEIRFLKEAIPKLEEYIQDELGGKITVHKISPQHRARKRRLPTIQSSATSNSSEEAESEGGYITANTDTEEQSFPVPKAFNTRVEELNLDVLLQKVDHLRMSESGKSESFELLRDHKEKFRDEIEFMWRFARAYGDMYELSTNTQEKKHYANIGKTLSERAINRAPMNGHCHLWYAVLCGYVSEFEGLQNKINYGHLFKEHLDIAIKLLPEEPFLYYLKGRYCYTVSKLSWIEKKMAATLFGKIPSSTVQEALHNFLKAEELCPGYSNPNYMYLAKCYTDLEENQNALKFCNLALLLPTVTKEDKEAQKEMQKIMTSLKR
inactive: [3] -0.018 | [4] 0.116 | silmitasertib -0.275

RBM6 (UniProt P78332)
inactive: [1] 0.099 | [2] -0.06 | [3] 0.222 | entinostat -0.317 | vorinostat -0.012 | silmitasertib 0.017

RALGPS2 (UniProt Q86X27)
Chain of UniProt Q86X27 (Q86X27 whole entry, looked up): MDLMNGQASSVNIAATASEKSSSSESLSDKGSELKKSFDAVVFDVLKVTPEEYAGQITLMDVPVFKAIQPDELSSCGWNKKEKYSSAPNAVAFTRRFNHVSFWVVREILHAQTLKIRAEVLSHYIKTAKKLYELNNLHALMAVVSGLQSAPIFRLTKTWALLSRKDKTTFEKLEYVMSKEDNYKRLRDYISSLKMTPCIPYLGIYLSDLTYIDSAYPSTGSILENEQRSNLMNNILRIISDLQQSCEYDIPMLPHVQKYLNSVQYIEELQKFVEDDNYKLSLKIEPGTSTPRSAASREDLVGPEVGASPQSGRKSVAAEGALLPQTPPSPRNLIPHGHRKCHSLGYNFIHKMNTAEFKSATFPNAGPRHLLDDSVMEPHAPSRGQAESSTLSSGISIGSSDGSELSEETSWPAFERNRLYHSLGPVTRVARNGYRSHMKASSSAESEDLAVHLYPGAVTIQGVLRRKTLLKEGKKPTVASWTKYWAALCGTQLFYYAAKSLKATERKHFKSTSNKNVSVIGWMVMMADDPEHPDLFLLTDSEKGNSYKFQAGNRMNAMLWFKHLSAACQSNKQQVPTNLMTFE
inactive: [2] 0.258 | [3] -0.08 | [4] 0.175 | vorinostat 0.074 | citarinostat 0.219 | silmitasertib 0.089 | [5] 0.34 | [6] -0.153 | entospletinib -0.153

RNF26 (UniProt Q9BY78)
inactive: [4] -0.161 | vorinostat -0.094

RNF220 isoform 3 (UniProt Q5VTB9)
inactive: [2] 0.115

SEMG2 (UniProt Q02383)
inactive: [1] -0.013 | [2] 0.046 | [3] 0.651 | entinostat 0.033 | vorinostat -0.073 | citarinostat 0.066 | silmitasertib 0.001 | [5] 0.051 | [6] -0.067 | entospletinib -0.048

RPS19 (UniProt M0R2L9)
inactive: [2] -0.159 | [3] 0.453 | silmitasertib -0.634

RICTOR isoform 3 (UniProt Q6R327)
inactive: [1] 0.075 | [2] 0.054 | entinostat 0.044 | vorinostat 0.211 | citarinostat 0.066 | [5] 0.289 | [6] -0.155 | entospletinib 0.01

SLC1A3 (UniProt P43003)
Chain of UniProt P43003 (P43003 whole entry, looked up): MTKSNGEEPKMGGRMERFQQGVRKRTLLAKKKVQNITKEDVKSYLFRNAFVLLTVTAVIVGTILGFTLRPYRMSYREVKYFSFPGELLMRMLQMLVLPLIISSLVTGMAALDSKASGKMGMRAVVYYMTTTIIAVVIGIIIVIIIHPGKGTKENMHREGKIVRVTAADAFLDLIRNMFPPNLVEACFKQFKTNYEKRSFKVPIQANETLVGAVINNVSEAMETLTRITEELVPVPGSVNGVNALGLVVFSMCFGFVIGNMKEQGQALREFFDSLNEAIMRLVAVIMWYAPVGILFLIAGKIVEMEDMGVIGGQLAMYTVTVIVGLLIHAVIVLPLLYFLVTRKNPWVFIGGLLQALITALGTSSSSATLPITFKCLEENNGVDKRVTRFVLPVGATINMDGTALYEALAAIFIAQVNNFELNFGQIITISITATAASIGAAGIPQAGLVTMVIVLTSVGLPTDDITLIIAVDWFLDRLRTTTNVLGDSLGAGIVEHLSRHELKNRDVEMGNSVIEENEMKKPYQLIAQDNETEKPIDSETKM
inactive: [2] 0.237 | [3] 0.103 | [4] -0.055 | vorinostat 0.143 | citarinostat -0.096 | silmitasertib -0.021 | [5] -0.18 | [6] -0.182 | entospletinib 0.028

ROCK1 (UniProt Q13464)
inactive: [2] 0.054 | [3] -0.09 | [4] -0.029 | entinostat -0.002 | vorinostat 0.029 | citarinostat 0.068 | [5] -0.054 | entospletinib -0.009

RPS6KA5 (UniProt O75582)
Chain of UniProt O75582 (O75582 whole entry, looked up): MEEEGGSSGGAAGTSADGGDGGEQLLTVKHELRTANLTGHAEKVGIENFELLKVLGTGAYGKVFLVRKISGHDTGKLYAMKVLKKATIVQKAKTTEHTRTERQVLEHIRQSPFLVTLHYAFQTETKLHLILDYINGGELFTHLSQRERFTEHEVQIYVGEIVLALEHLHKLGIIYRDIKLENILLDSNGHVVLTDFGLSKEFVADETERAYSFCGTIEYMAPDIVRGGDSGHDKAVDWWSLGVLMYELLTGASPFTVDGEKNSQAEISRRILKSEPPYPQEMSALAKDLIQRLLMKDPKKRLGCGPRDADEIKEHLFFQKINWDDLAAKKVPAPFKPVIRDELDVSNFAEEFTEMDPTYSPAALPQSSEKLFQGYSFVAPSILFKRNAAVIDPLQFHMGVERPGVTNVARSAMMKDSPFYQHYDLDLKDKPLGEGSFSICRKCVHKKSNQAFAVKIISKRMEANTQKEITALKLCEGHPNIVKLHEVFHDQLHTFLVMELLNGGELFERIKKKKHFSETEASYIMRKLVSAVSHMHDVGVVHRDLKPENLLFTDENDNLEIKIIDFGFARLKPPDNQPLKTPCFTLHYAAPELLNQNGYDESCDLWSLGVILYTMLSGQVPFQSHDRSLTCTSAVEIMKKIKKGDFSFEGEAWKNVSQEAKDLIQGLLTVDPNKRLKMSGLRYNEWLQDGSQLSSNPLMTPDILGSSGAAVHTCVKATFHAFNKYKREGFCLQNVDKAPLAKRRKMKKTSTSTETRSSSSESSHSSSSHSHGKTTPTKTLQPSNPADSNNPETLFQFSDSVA
inactive: [3] -0.138 | citarinostat -0.101 | silmitasertib 0.045 | [5] -0.088 | [6] 0.092 | entospletinib -0.094
